Sampled rows, rich in hits. Any-hit rate of the full collection: about 3.8%.
HT1080 IDH1KD tx: kills HT-1080 cells with IDH1 knockdown. HT-1080 IDH1 knockdown viability, ATP luminescence, 48 h. Potency, µM (series often up to 46.1 µM), inactives show at the top dose activity, negative = toxicity, usual class: cytotoxic. actives 2% (n = 360,000);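 further: 0% = DMSO wells and -100% = cell-free medium wells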
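Viability of IDH1-knockdown HT-1080 fibrosarcoma cells was assessed by CellTiter-Glo after 48 h at 37 °C with titrated compound; concentration-effect curves were classified by fit quality and response size.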
TGFb SMAD3 inh: TGF-b pathway inhibition | HepG2 CAGA-GFP TGF-b/SMAD3 reporter, GFP fluorescence, 18 h; TGF-beta stimulated, 500 pg/mL final | Potency, µM (top dose mostly 46.1 µM), without a hit: at the top dose activity, negative = inhibition, usual class: inhibitors | actives 1.2% (n = 410,000) | AID 588855; further: on the % scale 0 is the no-effect control and ±100 the full control effect; nearly all actives have a fitted effect of over 65% in size
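First, reporter cells (HEPG2 CAGA-GFP) rested 2 h at 37 degrees C. Next, compounds were pinned in and TGF-beta added to 500 pg/mL final. After 18 h, GFP was imaged per cell and summed per well.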
S2 tox: reduces viability in counter-screen for ATXN expression inhibitors. S2 cells (HEK-293 line with an ATXN2-luciferase reporter) viability, CellTiter-Fluor protease fluorescence, 24 h. actives 0.49% (n = 400,000). Potency, µM (doses to about 56.7 µM), usual class: cytotoxic; further: nearly all actives have a fitted effect of over 40% in size
HT1080NT lethal: kills 2HG-producing HT-1080-NT fibrosarcoma cells; HT-1080-NT fibrosarcoma viability, CellTiter-Glo ATP luminescence, 48 h; Potency, µM (series often up to 46.1 µM), for inactives: at the top dose activity, negative = less viability, most hits filed as cytotoxic; actives 1.6% (n = 360,000);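 further: NT is the 2HG producing partner of a matched IDH1 knockdown line; 0% = DMSO-treated cells and -100% = media-only wells without cells; nearly all actives have a fitted effect of over 55% in size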
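750 cells/well, RPMI + 5% FBS; 2 h settle, compound pin-transfer, 48 h at 37 degrees C. CellTiter-Glo 10 min RT, luminescence. Normalized to DMSO and media-only wells.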
ATXN2 expr inh: ATXN2 expression inhibition; HEK-293 ATXN2-luciferase reporter, luminescence, 24 h; Potency, µM (series often up to 57 µM), for the others: at the top dose activity change, negative = inhibition, actives largely listed as inhibitors; actives 0.72% (n = 360,000); AID 1745845; further: on the % scale 0 is the no-effect control and ±100 the full control effect; nearly all actives have a fitted effect of over 55% in size
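qHTS (up to 57 uM final) was run with 24 h compound exposure of reporter cells at 37 °C. Each well was multiplexed: SteadyGlo luminescence measured ATXN2-luciferase expression after a fluorogenic Gly-Phe-AFC viability readout (25 uM final).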
HepG2 tox: kills HepG2 cells in TGF-b inhibitor counter-screen; HepG2 CAGA-GFP viability, ATP luminescence, 18 h; Potency, µM (highest dose often 46.1 µM), inactives show at the highest dose activity change, negative = cytotoxicity, hits mostly cytotoxic; actives 0.76% (n = 410,000); AID 588856
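CellTiter-Glo luminescence gave cytotoxicity after 18 hours at 37 degrees C. The cells were HepG2 CAGA-GFP in 1% FBS DMEM, stimulated with 500 pg/mL TGF-beta after compound addition. %Activity was normalised to no-cell wells (complete cell-killing) and DMSO (no toxicity), and curves were fitted and classified.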
Numbers without * were called inactive; i = inactive; ? = inconclusive; / = no result given; ! = not confirmed by another sample; [ ] = another dose, or the depositor's remark. The call rests on the fitted dose curve; in most records, active means well fitted curve in the direction sought with a large enough effect; inconclusive means small, poorly fitted or top-dose-only effect, or another doubt; inactive means no such curve, though single readings can be large; an effect the other way counts as inactive or inconclusive. Potency means the concentration at half of the fitted maximal effect.

SMILES | HT1080 IDH1KD tx | TGFb SMAD3 inh | S2 tox | HT1080NT lethal | ATXN2 expr inh | HepG2 tox
CCCOC(=O)c1c(-c2ccccc2)c(-c2ccccc2)nn(C)c1=O | / | -72% | / | / | / | -29%
O=C(CN1C(=O)CCC1=O)c1ccc(-c2ccccc2)cc1 | 25% | -1% | i | ? | 17% | 5%
CCOC(=O)c1ccc(NC(=O)CCc2c(C)nc3nc[nH]n3c2=O)cc1 | / | 4% | i | / | 5% | 3%
COC1CCC(C(=O)c2ccc3nc4c(cc3c2)CCCO4)CC1 (stereo unspecified) | / | / | / | / | 31µM* | /
O=C(Cc1cccs1)Nc1cccc(C(=O)Nc2ccco2)c1 | 11µM* | -9% | ? | ? | -11% | 2%
COc1ccc(NC(=O)CC2C(=O)N(Cc3ccccc3)C(=S)N2CCN2CCOCC2)cc1 (stereo unspecified) | -13% | -7% | i | -13% | -24% | -11%
O=C(CC1C(=O)N(c2ccc(Cl)cc2)C(=S)N1CCc1ccncc1)Nc1ccc(F)cc1 (stereo unspecified) | ? | ? | i | ? | ? | 11µM*
Cc1ccc(S(=O)(=O)c2nc(Nc3ccccc3)sc2Cl)cc1 | -14% | ? | i | -12% | -31% | -31%
Cc1cc(O)ccc1NS(=O)(=O)c1ccc2c3c(cccc13)C(=O)N2 | -20% | 8% | i | -9% | 12% | -3%
COc1cc(-c2coc3c(C(=O)NCc4ccncc4)cccc23)ccc1O | -12% | 0% | ? | -8% | -7% | -22%
C(=C\c1c[nH]c2ccccc12)/c1nccc2ccccc12 | / | ? | / | / | / | 11µM*
CCSc1nc2ccccc2n1C(=O)/C=C\c1ccc(OC)c(OC)c1 | ? | -27% | ? | -20% | 13µM* | -3%
O=C(NC1CCCc2ccccc21)c1n[nH]c(=O)c2ccccc12 (stereo unspecified) | 9.2µM* | -25% | i | ? | -25% | -24%
CC[C@]12c3[nH]c4cc(-c5ccco5)ccc4c3CCN1C(=O)[C@@H](CC(=O)NC/C=C(\C)CCC=C(C)C)C[C@@H]2C(=O)N1CCN(C(=O)C2CC2)CC1 | ? | ? | i | ? | ? | -12%
Cc1ccccc1C(C(=O)NC1CCCCC1)N(C(=O)CNc1ccc(C#N)cc1)c1cccc(F)c1 (stereo unspecified) | / | / | / | / | 3% | /
O=S(=O)(c1cccc(NC(=S)N2CCN(c3cccc(Cl)c3)CC2)c1)C(F)F | 23µM* | 0% | i | 21µM* | -15%[11.3 µM] | 5%
COc1ccccc1C(=O)OCC(=O)Nc1ccc(N2CCCCC2)cc1 | / | -5% | / | / | / | -8%
COc1ccc(F)cc1-c1cc(NC=O)c2ncc(-c3cccc(C(F)(F)F)c3)n2c1 | 5.2µM* | ? | ? | ? | -34% | 13µM*
CCCn1c2ccccc2c2cnn(CC(=O)N3CCC(C)CC3)c(=O)c21 | / | ? | / | / | / | 3%
CC(C)Oc1ccc(F)cc1-c1cc(C(=O)N2CCc3ccccc3C2)[nH]n1 | -22% | 14µM* | ? | -19% | ? | -33%
Cc1cc2[nH]c(=O)c(=O)[nH]c2cc1S(=O)(=O)NCc1ccc(F)cc1 | / | 6% | i | / | 4% | 4%
O=C(c1cc(-c2ccccc2)nc2ccccc12)N1CCN(c2ccccn2)CC1 | -12% | -16% | i | -1% | 18% | -16%
CC(C)(C)OC(=O)N1CCC(c2c(C(=O)NC3CCCCC3)cnn2-c2cccc(Cl)c2)CC1 | / | 18µM* | / | / | / | 4%
CSc1ncc(C(=O)Nc2ccccc2C(=O)c2ccccc2)c(C(F)(F)F)n1 | / | ? | ? | / | 5% | -28%
Cc1cccc(N(C)C(=S)Oc2ccc3c(c2)C2CCC3C2)c1 (stereo unspecified) | / | / | i | / | 8% | /
SMILES | HT1080 IDH1KD tx | TGFb SMAD3 inh | S2 tox | HT1080NT lethal | ATXN2 expr inh | HepG2 tox
COc1cccc(CN2CCC2(C)C(=O)Nc2cccc(Oc3ccccc3)c2)c1F (stereo unspecified) | 6.5µM* | ? | i | ? | -23% | -1%
Cc1nn2c3ccccc3nc2c2ccccc12 | ? | ? | i | ? | 7% | 16µM*
CC(C)n1ncc2c(C(=O)NCCOc3ccccc3F)cc(C3CC3)nc21 | -8% | ? | i | -3% | -9% | -26%
Cc1nc2nncn2c(Nc2ccccc2)c1C | / | ? | i | / | -16% | -9%
Cc1ccc(C)c(S(=O)(=O)NCC(c2ccco2)S(=O)(=O)c2ccc(F)cc2)c1 (stereo unspecified) | / | 11µM* | / | / | / | -37%
Cc1nc(SCCC(=O)O)c2cc(-c3ccccc3)sc2n1 | 3% | 14% | i | 7% | 2µM* | -46%
Cc1cnn(CCC(=O)NNC(=S)Nc2cccc(Cl)c2)c1 | 0.71µM* | -17% | i | 0.79µM* | 8% | 3%
CN(C)c1ccc(/C=C/c2ccc3ccccc3[n+]2C)cc1 | 1.3µM* | 2.2µM* | 10µM* | ? | ? | 7.1µM*!
O=C(Nc1cnn(Cc2ccc(Cl)cc2Cl)c1)c1noc2c1CCCC2 | -17% | 16µM* | ? | -12% | -15% | -2%
CCOC(=O)c1cc2c(=O)n3ccccc3nc2n(CCOC)c1=NC(=O)C(C)(C)C | 1% | 1% | / | 6% | -3% | 7.9µM*
Cc1ccc(SCc2[nH]nc3c2C(c2ccco2)C(C#N)=C(N)O3)cc1 (stereo unspecified) | -24% | ? | i | ? | -7% | 13µM*
CCn1c(=O)cc(SCC(=O)NCCc2cccc(C)c2)c2ccccc21 | / | -17% | i | / | -4% | -29%
Cc1ccc(C(=O)C=CC=Cc2ccccc2)cc1 | -7% | -8% | i | 0% | / | -4%
COCCNc1ccc(-c2nc(-c3cccc(C)c3)no2)cc1[N+](=O)[O-] | / | 0% | i | / | 8% | 1%
